PI5P4Ka inh: blocks human PI5P4K alpha kinase activity. P48426. PI5P4Kalpha enzyme, ADP-Glo luminescence, 60 min; hits give low values. max response, %. 330,000 tested, 1.2% active. AID 652105; active = max response of -50% or lower; inconclusive = between -30% and -50%; inactive = -30% or higher; also: value at the top dose of about 77 µM; % is scaled to controls: 0 for no effect and ±100 for the full control effect
Target sequence (P48426 whole entry, looked up): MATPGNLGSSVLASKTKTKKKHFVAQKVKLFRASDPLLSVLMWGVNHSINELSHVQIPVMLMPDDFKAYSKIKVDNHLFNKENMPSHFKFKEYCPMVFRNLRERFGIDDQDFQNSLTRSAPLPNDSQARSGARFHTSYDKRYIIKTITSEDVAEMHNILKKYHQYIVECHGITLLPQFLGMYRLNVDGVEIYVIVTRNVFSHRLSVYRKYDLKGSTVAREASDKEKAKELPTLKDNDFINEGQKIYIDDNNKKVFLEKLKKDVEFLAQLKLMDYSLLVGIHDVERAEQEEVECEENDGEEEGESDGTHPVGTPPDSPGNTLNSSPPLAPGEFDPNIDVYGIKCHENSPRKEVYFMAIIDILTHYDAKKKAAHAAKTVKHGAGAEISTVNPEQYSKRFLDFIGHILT
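Reactions run in 0.038 M HEPES pH 7.4, 0.28 mM EGTA, 0.1% CHAPS and 5% DMSO, with PI5P4Kalpha, substrate, compound and 5 microM ATP final, one hour at room temperature. Readout is ADP-Glo luminescence.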
PLK1 PBD block: PLK1 (human) polo-box domain binding inhibition; Potency, µM, for the others: max response, negative = inhibition, most hits filed as inhibitors; 360,000 tested, 2.8% active; AID 720504; Plk1 PBD binding of FITC phosphopeptide, fluorescence polarization; also: potency is read from the fitted curve at half-maximal effect; series mostly up to about 57 µM; % is scaled to controls: 0 for no effect and ±100 for the full control effect; nearly all actives have a fitted effect of over 65% in size
BAZ2B block: BAZ2B (human) inhibition; AlphaScreen BAZ2B-H3K14Ac peptide displacement; 360,000 tested, 4.4% active; Potency, µM (series often up to 114 µM), for inactives: top-dose activity change, negative = inhibition, actives largely listed as inhibitors; AID 504333; also: potency is read from the fitted curve at half-maximal effect; % is scaled to controls: 0 for no effect and ±100 for the full control effect; nearly all actives have a fitted effect of over 60% in size
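AlphaScreen displacement: compounds (up to 110uM) incubated 30 min at room temperature with a preformed 50 nM BAZ2B/50 nM biotinylated H3K14Ac peptide complex in PBS pH 7.4 with Tween-20. Donor and acceptor beads at 10 ug/mL final added, 20 min light-protected before reading.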
JMJD2A Tudor: inhibitors of human JMJD2A Tudor domain; Potency, µM (series often up to 114 µM), for the others: top-dose activity change, negative = inhibition, most hits filed as inhibitors; AID 504339; O75164; AlphaScreen JMJD2A-Tudor / H3K4me3 peptide binding; 390,000 tested, 4.4% active; also: potency is read from the fitted curve at half-maximal effect; % is scaled to controls: 0 for no effect and ±100 for the full control effect; nearly all actives have a fitted effect of over 50% in size
HP1b chromo inh: HP1-beta chromodomain-methylated histone interaction inhibition; AlphaScreen HP1-beta / biotin-H3K9me3 peptide binding; 390,000 tested, 0.56% active; Potency, µM (doses to about 114 µM), for inactives: at the top dose activity change, negative = inhibition, most hits filed as inhibitors; P83916; also: potency is read from the fitted curve at half-maximal effect; nearly all actives have a fitted effect of over 70% in size
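AlphaScreen: HP1-beta (50 nM) preformed 30 min with biotin-H3(1-18)K9me3 peptide (50 nM) in PBS pH 7.4, 0.01% Tween-20. Compound added for 30 min at RT, then streptavidin donor/nickel chelate acceptor beads (10 ug/mL) for 30 min.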
G9a block: G9a (human) methyltransferase inhibition. G9a H3K9 monomethylation, AlphaScreen, 2 h. Q96KQ7. 350,000 tested, 8.8% active. Potency, µM (doses to about 102 µM), for the others: at the highest dose activity, negative = inhibition, hits mostly inhibitors; also: potency is read from the fitted curve at half-maximal effect; % is scaled to controls: 0 for no effect and ±100 for the full control effect; nearly all actives have a fitted effect of over 75% in size
Target sequence (Q96KQ7 913-1193 limits assumed): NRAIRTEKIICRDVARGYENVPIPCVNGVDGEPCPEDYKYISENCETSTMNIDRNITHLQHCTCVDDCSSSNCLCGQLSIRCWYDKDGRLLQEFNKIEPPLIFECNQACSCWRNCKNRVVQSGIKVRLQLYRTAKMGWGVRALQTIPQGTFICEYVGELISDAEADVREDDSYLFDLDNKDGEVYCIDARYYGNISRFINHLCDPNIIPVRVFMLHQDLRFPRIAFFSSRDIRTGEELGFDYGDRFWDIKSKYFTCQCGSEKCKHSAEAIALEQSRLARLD
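G9a (20 nM) preincubated 15 min RT with compounds, then 500 nM biotinylated H3K9 peptide and 20 uM SAM added; 2 h RT reaction. Monomethyl-H3K9 product detected by AlphaScreen with anti-H3K9me1 antibody, streptavidin donor and anti-rabbit IgG acceptor beads.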
* hit, by the source's call; u = inconclusive; x = not tested or not shown; [ ] = dose if it differs, or a comment. Compounds with a hit are over-represented: about 12% of the library has one in this group of screens. Unless noted, calls follow the shape of the dose curve; as a rule, active = well fitted curve in the direction sought with a large enough effect; inconclusive = small, poorly fitted or top-dose-only effect, or another doubt; inactive = no such curve, though single readings can be large; an effect the other way counts as inactive or inconclusive.

SMILES	PI5P4Ka inh	PLK1 PBD block	BAZ2B block	JMJD2A Tudor	HP1b chromo inh	G9a block
CC(=O)c1c(C)[nH]c(C(=O)OCC(=O)Nc2ncc(Cl)c(C)c2Cl)c1C	-54*	-14%	-39%	-31%[57.1 µM]	11%	22%[59 µM]
c1csc(C2=Nn3c(nnc3-c3ccncc3)SC2)c1	-27	27µM*	u	-27%	-15%	-14%[0.501 µM]
CCOc1ccccc1CNC(=O)c1nc(-c2ccc(Cl)cc2)n2c1CCCCC2	x	x	10µM*	u	-15%	10µM*
O=C1CCCC(=O)N1c1ccc(N2CCN(c3ccccc3)CC2)c([N+](=O)[O-])c1	-8	-18%	-38%	-10%[57.1 µM]	-14%	-10%
COCCn1c(=O)c(-c2ccc(F)cc2)nc2cnc(N(C)C)nc21	x	x	x	x	x	10%[0.501 µM]
Nc1ccc2c(c1)C1(CCC2)NC(=O)NC1=O (configuration not stated)	-12	6%	x	x	x	x
FC(F)(F)c1cc(CCN2CCNC[C@H]2Cc2cccc3ccccc23)cc(C(F)(F)F)c1	44	6%	50µM*	u	-11%	u
CCOc1ccc2nc(SCC(=O)NCc3ccc(OC)c(OC)c3)[nH]c2c1	-19	27µM*	-12%	-24%	-14%	0%
CC(C)CC(=O)NC(NC(=S)Nc1ccccc1)C(Cl)(Cl)Cl (configuration not stated)	6	30µM*	-1%	-6%	8%	32µM*
CCN(CC)CCNC(CC(=O)Nc1ccc(Cl)cc1Cl)C(=O)O (configuration not stated)	8	-5%	4%	-33%	26%	8.9µM*
COc1cc(N/N=C(\C)c2ccc(N)cc2)nc(-c2ccccc2)n1	18	2%	32µM*	-34%	3%	45µM*
CCOC(=O)COc1nc(C)c(Br)c(OC)n1	x	-4%	0%	-1%	18%	u
CC(C)[C@H](N)c1nnc(SCc2ccc(Cl)cc2)o1	3	1%	-1%	14µM*	21%	x
COc1ccc(-n2c(Cc3cccn3C)nnc2SCC(=O)NCCc2ccccc2)cc1	x	-8%	u	-28%	-15%	-10%[2.33 µM]
Cc1ccc(CNC(=O)CN2C(=O)COc3ccc(S(=O)(=O)Nc4ccccc4)cc32)cc1	x	x	-24%	-21%	2%	-22%[59 µM]
CCNc1ncc2nc(-c3ccccc3)c(=O)n(C[C@H]3CCCO3)c2n1	x	x	x	x	x	-2%[0.501 µM]
Cc1cccc(Cn2c(C)c(C)c3cc(C(=O)NCCN4CCOCC4)ccc32)c1	1	-2%	56µM*	50µM*	-5%	40µM*
COc1ccc2nc(N3CCCC3)[nH]c2c1	x	-7%	3%	-19%	26%	5.6µM*
O=C(CSc1ncnc2nc[nH]c12)c1ccc([N+](=O)[O-])cc1	0	-14%	79µM*	-32%	15%	x
CC(=O)Nc1ccc(NC(=O)C(C)OC(=O)CSCc2cccc(Cl)c2)cc1 (configuration not stated)	0	-9%	9%	-10%	26%	u
CCCNS(=O)(=O)c1ccc2nc(NC(=O)c3ccc(F)cc3)sc2c1	x	x	4%	50µM*	u	1.4µM*
CC(C)c1ccccc1-n1c(-c2cccnc2)n[nH]c1=S	-12	-5%	-20%	10µM*	31%	-36%[12.7 µM]
COc1ccccc1C(=O)N(CCN(C)C)c1nc2cc(C)cc(C)c2s1	-6	-1%	x	u	3%	u
COc1ccccc1/C=C(/C(=O)OCC(=O)Nc1ccc(N(C)C)cc1)c1ccccc1	4	-19%	10µM*	u	u	10µM*
COc1ccc(C(=O)N2CCC3(CCN(C(=O)Nc4ccccc4)CC3)CC2)cc1	x	x	x	x	x	8%[12.7 µM]
SMILES	PI5P4Ka inh	PLK1 PBD block	BAZ2B block	JMJD2A Tudor	HP1b chromo inh	G9a block
CC(=NN(Cc1ccccc1)c1ccccc1)c1ccccc1	4	-8%	x	0%	26%	x
CCC(Sc1nc2ccc(N)cc2s1)C(=O)Nc1nccs1 (configuration not stated)	-5	-24%	-32%	50µM*	26%	13µM*
Cc1cc(C)c(NC(=S)N(CCN(C)C)Cc2cccs2)c(C)c1	4	-5%	-36%	-29%	19%	-4%[59 µM]
CC[C@]12c3[nH]c4cc(-c5ccco5)ccc4c3CCN1C(=O)[C@@H](CC(=O)NCC13CC4CC(CC(C4)C1)C3)C[C@@H]2C(=O)N1CCN(C(=O)C2CC2)CC1	-20	-5%	x	-23%	10%	x
CCC1(C2C=COC=C2)NC(=O)NC1=O (configuration not stated)	1	-1%	x	x	x	x
Cc1c(CNCCC2=CCCCC2)c(C(=O)O)c(C)n1Cc1ccccc1	-10	-5%	-37%	-21%	12%	50µM*
COc1cccc(C(=O)N2CCN(C3CCCCC3)CC2)c1	1	-7%	u	11µM*	-24%	x
Nc1cc(N)nc(SCC(=O)c2ccccc2)n1	-11	24µM*	0%	-17%	-19%	9%[12.7 µM]
CCCc1nc2c(o1)CC(CC(C)SCC)CC2=O (configuration not stated)	4	-2%	-8%	9%	18%	-2%
COc1ccc(Cl)cc1N1C(=O)CN(Cc2cc(OC)c(OC)c(OC)c2)C1=S	-6	7.5µM*	-27%	u	u	35µM*
CSc1cc2c(s1)c1cnn(Cc3cccc(O)c3)c(=O)c1n2C	x	x	x	-31%	x	x
Fc1ccc(-c2ccc(CNCc3ccccn3)o2)cc1	-3	4%	50µM*	50µM*	15%	40µM*
CCOC(=O)c1c(N)sc(C)c1-c1ccccc1	x	x	x	x	x	18µM*
CN(Cc1ccco1)C(=O)CC[C@H]1O[C@@H](n2ccc(=O)[nH]c2=O)[C@H](O)[C@@H]1O	-6	-13%	x	x	x	x
CC(=O)c1ccc(N2CCN(c3ccc(C(N)=O)cc3[N+](=O)[O-])CC2)cc1	0	-4%	-37%	-23%	25%	x
O=C(CSc1nncc(=O)[nH]1)Nc1cccc([N+](=O)[O-])c1	-26	21µM*	-21%	-13%	51%	-13%
CCOC(=O)c1c(C)sc(-c2c(-c3cc(C)ccc3C)[nH]c3c2c(=O)n(C)c(=O)n3C)c1O	x	x	79µM*	u	5%	u
CSCCC1NC(=O)N(CC(=O)Nc2c(Cl)cc(Cl)cc2Cl)C1=O (configuration not stated)	-24	8.4µM*	5%	-31%[11.4 µM]	-14%	7%[12.7 µM]
Cc1nc(N(C)C)c2sc(=S)n(-c3ccccc3)c2n1	-1	27µM*	1%	u	17%	5%

Screens (PubChem)
